Whole data set: some 33,000 sequences, median “e-score” near -0.037, cut for the highest 2% near 0.34. This is one part of a sample in which the highest values are shown more often than they occur.
Target: T1, GST-Rok (full length) (Bacillus subtilis subsp. subtilis str. …, UniProt O34857 1-191)
T1 sequence: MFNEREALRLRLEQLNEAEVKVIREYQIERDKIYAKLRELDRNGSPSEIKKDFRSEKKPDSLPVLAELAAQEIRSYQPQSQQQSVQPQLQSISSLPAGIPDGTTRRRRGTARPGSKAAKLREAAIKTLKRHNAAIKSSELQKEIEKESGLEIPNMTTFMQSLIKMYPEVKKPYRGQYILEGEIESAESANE
Assay: protein binding microarray; Rok is a gene silencer of Bacillus subtilis; high values mean tight binding
Conditions: protein: recombinant; tags: GST (pTH5325, pDEST15-Magic modified); dsDNA, one strand shown
Method in brief: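 Each has a 25-mer constant primer and a 35-mer variable part from a de Bruijn sequence of order 10, covering every non-palindromic 8-mer at least 32 times (palindromic 16). Preference for each 8-mer is given as a rank-based, unitless enrichment score (E-score). Its range runs from 0.5 (most favored) to −0.5 (most disfavored).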

Row | Sequence | binding signal [E-score]
1 | GCATTAAC | 0.0561
2 | ATTATACA | 0.363
3 | CTCTAGCA | -0.115
4 | GCAGTTTA | 0.0849
5 | ACTACTCT | 0.184
6 | CACATACA | 0.167
7 | ACGATATA | 0.298
8 | AGACTACA | 0.0935
9 | CATATACA | 0.258
10 | AAATGATA | 0.37
11 | GGGCAGCA | -0.184
12 | AGGTAGTG | 0.0916
13 | CGCCGACG | -0.0281
14 | AGTTATAT | 0.291
15 | GCCATTCA | 0.0688
16 | GATACATA | 0.388
17 | TACCGGTA | 0.37
18 | AACTATAC | 0.33
19 | TATGGGCA | -0.0796
20 | ACTAGATA | 0.402
21 | AATTTACA | 0.305
22 | AGGATTTA | 0.0716
23 | CCCGGTAG | -0.134
24 | ACATCGGA | 0.06
25 | CTGTCCAC | -0.116

Row | Sequence | binding signal [E-score]
26 | ATTCTATC | 0.348
27 | ATATTATA | 0.425
28 | CCTCAGTA | 0.0795
29 | ATACTAAA | 0.391
30 | ACGCTCCT | -0.000812
31 | ATCCTAAG | -0.0403
32 | ACTAGTAA | 0.382
33 | CTATGTTA | 0.285
34 | AAATATGC | 0.223
35 | ACAACTAC | 0.311
36 | AAGTAGAC | 0.00429
37 | ACAAAACT | 0.085
38 | ATATACAA | 0.389
39 | ACGAACTG | 0.0336
40 | GATCGAAA | -0.0281
41 | AGACTACG | -0.152
42 | ACGTGCTA | 0.0361
43 | TCGAATCA | -0.0502
44 | GTTAACTA | 0.359
45 | GAAATCTA | 0.345
46 | GACATATA | 0.277
47 | AGTTACGA | 0.167
48 | GACTAGTC | 0.224
49 | CTTAACTA | 0.313
50 | GATACTAC | 0.278

Row | Sequence | binding signal [E-score]
51 | ATAATACG | 0.349
52 | ATACCATC | 0.198
53 | GTTCTCAA | 0.0738
54 | GATAGAAA | 0.307
55 | ACGTCAAG | 0.0301
56 | GGAATTAA | 0.111
57 | AATATGTC | 0.106
58 | CATATAGA | 0.133
59 | TAATTAAA | 0.259
60 | GATAATAC | 0.187
61 | CGTTAAGA | -0.0916
62 | CCACTAAG | -0.137
63 | AAATATAC | 0.376
64 | AATTCTAT | 0.31
65 | GCAATGTA | 0.23
66 | GAATCTCC | 0.00693
67 | AATATATG | 0.33
68 | ACATCTCG | -0.0379
69 | ACTACCAG | 0.238
70 | GTATGTGA | 0.247
71 | CGTAATAA | 0.27
72 | CTTAGTAC | 0.206
73 | TAACACTA | 0.284
74 | CAGAATAG | 0.106
75 | CTAAACTC | 0.235

Row | Sequence | binding signal [E-score]
76 | ACTACAAG | 0.22
77 | CTAGATAG | 0.346
78 | GACTACGA | 0.079
79 | CACATCTA | 0.268
80 | AGTGACAG | -0.0878
81 | ACCCTGTC | -0.0851
82 | CGAAAGGC | -0.183
83 | AGCTAGTA | 0.373
84 | TAGCTACA | 0.37
85 | ATAGTTAA | 0.329
86 | GATATCAA | 0.208
87 | CAATACTA | 0.261
88 | AGCTAGTC | 0.078
89 | AGAAACTC | 0.158
90 | ATTTTTGA | 0.0221
91 | AAGGACGA | -0.157
92 | AAAATATG | 0.278
93 | ATACGATA | 0.366
94 | CTGTACAA | 0.0838
95 | TGCATTAA | 0.25
96 | CCTGGTCA | -0.133
97 | GCAATTTA | 0.279
98 | CTGTAGAA | 0.345
99 | ATCGATAC | 0.213
100 | ACCTATGA | 0.118

Row | Sequence | binding signal [E-score]
101 | CACTATCA | 0.219
102 | GATATTTA | 0.351
103 | CGTATCGA | 0.0045
104 | AAAACTGT | -0.0241
105 | CAAACAAC | 0.00627
106 | AATAGATC | 0.14
107 | ATTTTCTG | -0.139
108 | GGTCTAAA | 0.0268
109 | GCAATCTA | 0.361
110 | AAATATTT | 0.337
111 | AACTAGCG | 0.241
112 | ATTTTAAA | 0.126
113 | ACTTCGTC | -0.0747
114 | GTAGTTTA | 0.382
115 | CTAGTATA | 0.409
116 | AGCTGCAC | 0.104
117 | AAATGATT | -0.0952
118 | CCGCTAGG | -0.19
119 | ACTAGTAC | 0.41
120 | AGGTAGAC | 0.191
121 | ACTATTAT | 0.386
122 | TCCCCAAA | -0.169
123 | AGAGGTGA | -0.164
124 | ATTGTACA | 0.369
125 | AACTAATT | 0.32

Row | Sequence | binding signal [E-score]
126 | GAATGGAC | -0.0766
127 | AACGTAGA | 0.17
128 | ATATTGTA | 0.375
129 | CTTCCTTA | -0.172
130 | AGAAACTG | 0.12
131 | CGGAAATC | 0.0575
132 | ATTTAGGC | -0.0308
133 | CTAAAATA | 0.262
134 | AACGACGA | 0.183
135 | GATATGGA | 0.139
136 | ATAAATAA | 0.329
137 | AAGTAGAT | 0.374
138 | ATTGCCGG | -0.0899
139 | GTAATGAA | -0.0724
140 | CCGGTAGA | 0.229
141 | ATTCACCC | 0.0731
142 | AGCGCTGG | -0.124
143 | GTAGCTAA | 0.373
144 | AAATATGA | 0.199
145 | ATACTATG | 0.271
146 | GACCATAA | -0.0227
147 | CCCTTTTA | -0.102
148 | CTCTTTAC | 0.158
149 | AAGTCTGG | -0.0136
150 | CAAATTAC | 0.356

Row | Sequence | binding signal [E-score]
151 | AGCTATCA | 0.336
152 | AGTAATAG | 0.365
153 | GCTACCAC | 0.188
154 | ATAAACAA | 0.0341
155 | CGAAACCA | -0.108
156 | CCAGACGG | -0.108
157 | GCGATAAA | 0.182
158 | ATAGAAAT | 0.337
159 | CTACCATC | 0.396
160 | CCAATTGC | 0.145
161 | ATATAATA | 0.452
162 | AAAATATC | 0.275
163 | ATGAGGGC | -0.183
164 | GGAGGTGA | -0.124
165 | CGATACTA | 0.328
166 | AATAATGT | 0.222
167 | ATGGTAGA | 0.444
168 | GTAGGAAC | 0.0415
169 | ATACAAAT | 0.32
170 | CATTTTAC | 0.349
171 | CTTCTATC | 0.265
172 | ACAGAAGG | -0.105
173 | AGGTTACG | -0.0671
174 | CCTAGTAC | 0.125
175 | AATATTAT | 0.208

Row | Sequence | binding signal [E-score]
176 | ACCTAGAA | 0.109
177 | GACTTTCA | -0.125
178 | CCTAATTC | 0.0288
179 | AAGTATAG | 0.127
180 | GCTGTAGA | 0.0153
181 | AAGTTTGA | -0.0342
182 | ATGAGATA | 0.346
183 | ACTTGCCG | -0.0504
184 | GACATACA | 0.0575
185 | ATAGTTCC | 0.135
186 | ATGCTATA | 0.339
187 | GATGAACC | -0.136
188 | ATAATGTG | 0.201
189 | AGTTACTC | 0.188
190 | CAACTAGC | 0.203
191 | ACCTAATA | 0.176
192 | GTACTGTA | 0.155
193 | CCGGTCAC | -0.153
194 | ATCAGAGC | -0.105
195 | ATGTTGTA | 0.223
196 | GAGCTCAC | -0.145
197 | AACAAATA | 0.295
198 | CAAGTATA | 0.204
199 | ACTAATTC | 0.359
200 | CACTAATA | 0.277

Row | Sequence | binding signal [E-score]
201 | AGAATATA | 0.296
202 | TCTAGAAA | 0.222
203 | ATAGTAAT | 0.392
204 | GACTAGTA | 0.365
205 | CTAGTTCA | 0.152
206 | AGTAGATG | 0.283
207 | ACTATAGC | 0.164
208 | CCTACTAA | -0.00507
209 | GATATAGC | 0.0453
210 | AACATACA | 0.355
211 | AAGTCGAT | 0.0686
212 | AATATGCA | 0.304
213 | ATCTGGTC | -0.135
214 | CTACAGAC | 0.12
215 | TATCGATA | 0.376
216 | GTTATATA | 0.296
217 | CCTCCAAC | -0.135
218 | AGAAGGAC | -0.175
219 | GTTATCTA | 0.285
